The values that follow come from paper PMC7862700, “An all-to-all approach to the identification of sequence-specific readers for epigenetic DNA modifications on cytosine”.

Holding throughout (experiment): DAPPL (digital affinity profiling via proximity ligation, sequencing); 10 mM Tris-HCl pH 7.5, 50 mM NaCl, 1 mM DTT, 4% glycerol, room temperature, 30 min; GST-TFs on glutathione beads, 16-mer random dsDNA library, 0.1% formaldehyde crosslink after washing; high values mean tight binding
In one assay the target is T1, FLI1 (Homo sapiens, UniProt Q01543 1-452).
T1 sequence: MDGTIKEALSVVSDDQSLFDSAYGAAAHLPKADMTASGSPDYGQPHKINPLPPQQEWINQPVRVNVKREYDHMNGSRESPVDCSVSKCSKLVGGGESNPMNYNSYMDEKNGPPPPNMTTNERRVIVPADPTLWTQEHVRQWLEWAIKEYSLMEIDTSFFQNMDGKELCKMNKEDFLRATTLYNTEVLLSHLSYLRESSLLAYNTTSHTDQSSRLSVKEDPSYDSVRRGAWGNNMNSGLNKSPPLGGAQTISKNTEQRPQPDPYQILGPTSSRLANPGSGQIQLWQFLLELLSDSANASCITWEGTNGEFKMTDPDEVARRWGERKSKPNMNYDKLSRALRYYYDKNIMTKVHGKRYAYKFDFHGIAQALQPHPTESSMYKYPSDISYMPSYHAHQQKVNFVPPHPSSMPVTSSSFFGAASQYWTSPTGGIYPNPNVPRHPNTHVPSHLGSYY
To be noted: protein: recombinant; tags: N-terminal GST; dsDNA, one strand shown. A digest of the protocol:
(§1)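 Pools were built from human transcription factors expressed in yeast as GST fusions, captured on glutathione beads and DNA-barcoded, along with a tag-only sample. Incubation with 200 nmole of a 16-mer random double-stranded DNA library lasted 30 min at room temperature in Tris/NaCl/DTT/glycerol buffer, and was followed by washing, 0.1% formaldehyde crosslinking, proximity ligation, PCR amplification and Illumina NextSeq500 sequencing. Binding signal is the quotient of each hexamer's read frequency for a factor and its frequency for the tag-only sample.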

In a further assay the target is T2, ELK1 (Homo sapiens, UniProt P19419 1-428).
T2 sequence: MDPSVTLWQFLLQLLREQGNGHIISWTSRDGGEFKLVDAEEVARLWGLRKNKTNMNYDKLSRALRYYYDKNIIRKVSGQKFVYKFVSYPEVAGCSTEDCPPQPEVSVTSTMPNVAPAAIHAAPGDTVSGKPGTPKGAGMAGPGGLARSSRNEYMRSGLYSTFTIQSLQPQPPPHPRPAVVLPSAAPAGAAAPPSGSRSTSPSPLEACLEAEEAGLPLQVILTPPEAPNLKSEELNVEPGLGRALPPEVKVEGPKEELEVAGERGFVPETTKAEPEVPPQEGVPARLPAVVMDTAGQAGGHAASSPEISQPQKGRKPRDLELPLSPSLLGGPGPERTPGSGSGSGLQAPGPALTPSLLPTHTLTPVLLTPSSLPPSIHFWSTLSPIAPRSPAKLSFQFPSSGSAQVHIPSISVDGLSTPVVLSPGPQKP
To be noted: protein: recombinant; tags: N-terminal GST; dsDNA, one strand shown. In short, it runs like this: as §1

In the next assay the target is T3, GABPA (Homo sapiens, UniProt Q06546 1-454).
T3 sequence: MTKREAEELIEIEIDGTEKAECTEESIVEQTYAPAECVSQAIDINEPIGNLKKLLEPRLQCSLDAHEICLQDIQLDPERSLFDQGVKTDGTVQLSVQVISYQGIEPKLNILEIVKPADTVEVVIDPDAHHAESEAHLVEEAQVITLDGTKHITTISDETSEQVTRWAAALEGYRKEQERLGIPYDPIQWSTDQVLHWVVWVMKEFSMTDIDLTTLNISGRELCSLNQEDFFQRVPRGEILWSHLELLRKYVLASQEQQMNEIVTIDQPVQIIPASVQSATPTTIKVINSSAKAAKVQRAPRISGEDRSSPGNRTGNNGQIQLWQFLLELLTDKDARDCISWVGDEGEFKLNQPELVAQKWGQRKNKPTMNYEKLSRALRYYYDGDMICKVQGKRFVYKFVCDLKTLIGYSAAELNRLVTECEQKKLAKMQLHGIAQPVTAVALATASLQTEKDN
To be noted: protein: recombinant; tags: N-terminal GST; dsDNA, one strand shown. A digest of the protocol: as §1

The next assay deals with T4, ERG (Homo sapiens, UniProt P11308 1-479).
T4 sequence: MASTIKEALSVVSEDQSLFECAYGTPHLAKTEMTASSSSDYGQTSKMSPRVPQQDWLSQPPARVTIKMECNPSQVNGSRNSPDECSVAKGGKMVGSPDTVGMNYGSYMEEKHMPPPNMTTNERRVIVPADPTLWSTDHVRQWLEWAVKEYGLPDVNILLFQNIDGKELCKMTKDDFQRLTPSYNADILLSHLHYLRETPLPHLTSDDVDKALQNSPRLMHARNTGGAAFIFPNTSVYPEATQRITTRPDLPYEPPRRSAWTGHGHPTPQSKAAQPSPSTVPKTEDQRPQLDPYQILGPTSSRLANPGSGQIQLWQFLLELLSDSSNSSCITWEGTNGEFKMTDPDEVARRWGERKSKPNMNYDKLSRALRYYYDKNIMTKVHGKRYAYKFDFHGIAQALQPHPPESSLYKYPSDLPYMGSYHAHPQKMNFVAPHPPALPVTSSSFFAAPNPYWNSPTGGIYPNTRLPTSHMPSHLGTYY
To be noted: protein: recombinant; tags: N-terminal GST; dsDNA, one strand shown. In short, it runs like this: as §1

Another assay concerns the target ELF1 (Homo sapiens, UniProt P32519 1-619). To be noted: protein: recombinant; tags: N-terminal GST; dsDNA, one strand shown. A digest of the protocol:
as §1

The target in the next assay is T5, EHF (Homo sapiens, UniProt Q9NZC4 1-300).
T5 sequence: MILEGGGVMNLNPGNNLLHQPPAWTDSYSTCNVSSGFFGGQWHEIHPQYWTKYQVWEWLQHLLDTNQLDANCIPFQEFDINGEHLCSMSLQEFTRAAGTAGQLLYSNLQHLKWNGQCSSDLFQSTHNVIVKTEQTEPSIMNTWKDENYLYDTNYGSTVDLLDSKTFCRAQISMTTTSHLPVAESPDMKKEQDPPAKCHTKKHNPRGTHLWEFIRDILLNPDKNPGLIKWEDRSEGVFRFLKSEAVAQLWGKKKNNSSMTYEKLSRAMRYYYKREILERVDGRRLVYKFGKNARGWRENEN
To be noted: protein: recombinant; tags: N-terminal GST; dsDNA, one strand shown. In short, it runs like this: as §1

For the next assay, the target named is SPI1 (Homo sapiens, UniProt P17947 1-270). To be noted: protein: recombinant; tags: N-terminal GST; dsDNA, one strand shown. In short, it runs like this: as §1
Another assay deals with SPIB (Homo sapiens, UniProt Q01892 1-262). To be noted: protein: recombinant; tags: N-terminal GST; dsDNA, one strand shown. A digest of the protocol: as §1
Sequence of SPIB (Q01892 whole entry): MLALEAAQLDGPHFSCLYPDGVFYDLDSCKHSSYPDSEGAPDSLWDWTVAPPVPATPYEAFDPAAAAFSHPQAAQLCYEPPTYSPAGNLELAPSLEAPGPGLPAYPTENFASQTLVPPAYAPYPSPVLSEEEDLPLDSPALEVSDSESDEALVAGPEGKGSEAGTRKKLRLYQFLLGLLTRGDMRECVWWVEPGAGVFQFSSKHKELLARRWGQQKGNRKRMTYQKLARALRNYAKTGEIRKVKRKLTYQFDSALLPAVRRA
The target in a further assay is T6, ELK3 (Homo sapiens, UniProt P41970 1-407).
T6 sequence: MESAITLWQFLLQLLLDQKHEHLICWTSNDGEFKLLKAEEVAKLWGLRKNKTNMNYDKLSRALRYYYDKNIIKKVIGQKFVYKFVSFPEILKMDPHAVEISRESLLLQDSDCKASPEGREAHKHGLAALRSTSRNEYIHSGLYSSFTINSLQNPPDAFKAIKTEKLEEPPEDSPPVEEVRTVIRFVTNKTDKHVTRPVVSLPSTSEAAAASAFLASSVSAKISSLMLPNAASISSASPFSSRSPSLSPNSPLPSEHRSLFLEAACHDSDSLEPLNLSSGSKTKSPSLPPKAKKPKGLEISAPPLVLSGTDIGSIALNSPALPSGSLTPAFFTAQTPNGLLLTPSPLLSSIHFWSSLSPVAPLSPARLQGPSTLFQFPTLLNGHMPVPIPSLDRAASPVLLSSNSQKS
To be noted: protein: recombinant; tags: N-terminal GST; dsDNA, one strand shown. In short, it runs like this: as §1

In the next assay the target is T7, FEV (Homo sapiens, UniProt Q99581 1-238).
T7 sequence: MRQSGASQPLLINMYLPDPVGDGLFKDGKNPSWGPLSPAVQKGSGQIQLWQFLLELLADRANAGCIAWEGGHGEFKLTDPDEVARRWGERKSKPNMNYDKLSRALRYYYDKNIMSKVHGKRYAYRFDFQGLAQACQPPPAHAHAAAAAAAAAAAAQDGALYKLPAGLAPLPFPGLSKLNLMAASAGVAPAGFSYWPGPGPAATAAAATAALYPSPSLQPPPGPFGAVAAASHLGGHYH
To be noted: protein: recombinant; tags: N-terminal GST; dsDNA, one strand shown. In short, it runs like this: as §1

In a further assay the target is ETV5 (Homo sapiens, UniProt P41161 1-510). To be noted: protein: recombinant; tags: N-terminal GST; dsDNA, one strand shown. A digest of the protocol:
as §1

In another assay the target is HSF1 (Homo sapiens, UniProt Q00613 1-529). To be noted: protein: recombinant; tags: N-terminal GST; chain copies: 3; dsDNA, one strand shown. A digest of the protocol:
as §1

The next assay deals with T8, SPIC (Homo sapiens, UniProt Q8N5J4 1-248).
T8 sequence: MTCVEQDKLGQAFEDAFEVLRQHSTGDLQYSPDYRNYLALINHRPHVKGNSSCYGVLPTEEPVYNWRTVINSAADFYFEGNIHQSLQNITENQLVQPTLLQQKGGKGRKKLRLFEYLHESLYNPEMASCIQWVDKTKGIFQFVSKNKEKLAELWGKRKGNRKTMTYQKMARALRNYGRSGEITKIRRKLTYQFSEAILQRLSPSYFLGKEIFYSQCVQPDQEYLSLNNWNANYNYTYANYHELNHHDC
To be noted: protein: recombinant; tags: N-terminal GST; dsDNA, one strand shown. A digest of the protocol: as §1

The next assay concerns the target ELF4 (Homo sapiens, UniProt Q99607 1-663). To be noted: protein: recombinant; tags: N-terminal GST; dsDNA, one strand shown. A digest of the protocol:
as §1

Another assay has as its target T9, ELK4 (Homo sapiens, UniProt P28324-2 1-405).
T9 sequence: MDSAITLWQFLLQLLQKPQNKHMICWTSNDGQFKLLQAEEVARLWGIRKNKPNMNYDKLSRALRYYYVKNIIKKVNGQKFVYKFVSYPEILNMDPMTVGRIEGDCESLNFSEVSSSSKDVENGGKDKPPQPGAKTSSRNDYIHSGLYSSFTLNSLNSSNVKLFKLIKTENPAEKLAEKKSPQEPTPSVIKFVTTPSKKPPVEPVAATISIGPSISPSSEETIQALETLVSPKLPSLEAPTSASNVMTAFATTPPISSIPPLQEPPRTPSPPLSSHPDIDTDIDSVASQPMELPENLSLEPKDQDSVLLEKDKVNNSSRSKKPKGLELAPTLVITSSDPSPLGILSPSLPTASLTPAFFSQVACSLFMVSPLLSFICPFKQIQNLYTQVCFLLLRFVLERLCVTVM
To be noted: protein: recombinant; tags: N-terminal GST; dsDNA, one strand shown. In short, it runs like this:
as §1

For another assay, the target named is T10, ETV2 (Homo sapiens, UniProt O00321 1-342).
T10 sequence: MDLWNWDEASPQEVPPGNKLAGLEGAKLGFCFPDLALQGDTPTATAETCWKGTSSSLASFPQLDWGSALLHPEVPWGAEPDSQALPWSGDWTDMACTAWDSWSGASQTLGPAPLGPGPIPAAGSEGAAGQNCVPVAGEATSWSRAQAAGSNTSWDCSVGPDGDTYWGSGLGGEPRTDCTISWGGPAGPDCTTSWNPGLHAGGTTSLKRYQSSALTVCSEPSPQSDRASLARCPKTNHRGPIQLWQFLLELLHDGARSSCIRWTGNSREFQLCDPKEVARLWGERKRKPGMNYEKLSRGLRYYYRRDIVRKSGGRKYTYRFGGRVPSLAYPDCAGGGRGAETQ
To be noted: protein: recombinant; tags: N-terminal GST; dsDNA, one strand shown. In short, it runs like this: as §1

For the next assay, the target named is T11, ELF3 (Homo sapiens, UniProt P78545 1-371).
T11 sequence: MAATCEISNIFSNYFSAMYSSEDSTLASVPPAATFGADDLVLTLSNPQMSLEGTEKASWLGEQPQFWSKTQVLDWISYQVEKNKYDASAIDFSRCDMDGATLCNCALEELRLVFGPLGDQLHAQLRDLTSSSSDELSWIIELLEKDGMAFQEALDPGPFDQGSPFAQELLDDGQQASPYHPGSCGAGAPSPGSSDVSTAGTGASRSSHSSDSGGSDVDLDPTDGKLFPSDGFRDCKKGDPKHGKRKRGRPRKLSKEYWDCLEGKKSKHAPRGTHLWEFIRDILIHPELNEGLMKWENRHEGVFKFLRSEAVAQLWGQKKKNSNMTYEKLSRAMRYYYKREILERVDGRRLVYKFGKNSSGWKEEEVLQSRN
To be noted: protein: recombinant; tags: N-terminal GST; dsDNA, one strand shown. In short, it runs like this: as §1

A further assay addresses CRX (Homo sapiens, UniProt O43186 1-299). To be noted: protein: recombinant; tags: N-terminal GST; dsDNA, one strand shown. In short, it runs like this:
as §1

The next assay deals with ETV1 (Homo sapiens, UniProt P50549 1-477). To be noted: protein: recombinant; tags: N-terminal GST; dsDNA, one strand shown. A digest of the protocol:
as §1

Sequence of ETV1 (P50549 whole entry): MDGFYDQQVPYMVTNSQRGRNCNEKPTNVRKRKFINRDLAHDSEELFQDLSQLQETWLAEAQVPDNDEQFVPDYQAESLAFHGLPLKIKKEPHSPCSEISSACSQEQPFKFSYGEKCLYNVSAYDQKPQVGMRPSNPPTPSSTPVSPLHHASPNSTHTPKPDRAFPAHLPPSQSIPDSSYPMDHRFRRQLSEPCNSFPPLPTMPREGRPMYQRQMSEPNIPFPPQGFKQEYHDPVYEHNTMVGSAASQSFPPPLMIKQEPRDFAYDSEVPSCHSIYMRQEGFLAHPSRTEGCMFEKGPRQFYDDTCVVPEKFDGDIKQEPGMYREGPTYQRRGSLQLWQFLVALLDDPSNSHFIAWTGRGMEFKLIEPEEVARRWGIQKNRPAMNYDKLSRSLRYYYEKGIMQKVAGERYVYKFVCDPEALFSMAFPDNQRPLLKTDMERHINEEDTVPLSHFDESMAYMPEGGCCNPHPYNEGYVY
Sequence of ETV5 (P41161 whole entry): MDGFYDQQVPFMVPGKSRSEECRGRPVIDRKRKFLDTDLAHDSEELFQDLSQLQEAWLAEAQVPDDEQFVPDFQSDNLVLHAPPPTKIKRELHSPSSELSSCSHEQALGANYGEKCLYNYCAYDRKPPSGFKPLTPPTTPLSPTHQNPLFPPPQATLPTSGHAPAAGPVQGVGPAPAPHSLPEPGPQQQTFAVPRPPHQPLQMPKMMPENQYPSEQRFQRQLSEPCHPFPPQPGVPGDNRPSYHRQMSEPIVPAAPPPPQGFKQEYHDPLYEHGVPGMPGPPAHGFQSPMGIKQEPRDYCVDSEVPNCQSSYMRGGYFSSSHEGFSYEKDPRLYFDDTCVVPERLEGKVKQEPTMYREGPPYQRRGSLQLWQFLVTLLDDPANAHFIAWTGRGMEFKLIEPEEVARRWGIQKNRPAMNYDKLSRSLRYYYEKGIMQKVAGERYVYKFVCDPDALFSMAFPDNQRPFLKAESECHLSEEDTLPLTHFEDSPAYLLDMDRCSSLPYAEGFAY
Sequence of ELF1 (P32519 whole entry): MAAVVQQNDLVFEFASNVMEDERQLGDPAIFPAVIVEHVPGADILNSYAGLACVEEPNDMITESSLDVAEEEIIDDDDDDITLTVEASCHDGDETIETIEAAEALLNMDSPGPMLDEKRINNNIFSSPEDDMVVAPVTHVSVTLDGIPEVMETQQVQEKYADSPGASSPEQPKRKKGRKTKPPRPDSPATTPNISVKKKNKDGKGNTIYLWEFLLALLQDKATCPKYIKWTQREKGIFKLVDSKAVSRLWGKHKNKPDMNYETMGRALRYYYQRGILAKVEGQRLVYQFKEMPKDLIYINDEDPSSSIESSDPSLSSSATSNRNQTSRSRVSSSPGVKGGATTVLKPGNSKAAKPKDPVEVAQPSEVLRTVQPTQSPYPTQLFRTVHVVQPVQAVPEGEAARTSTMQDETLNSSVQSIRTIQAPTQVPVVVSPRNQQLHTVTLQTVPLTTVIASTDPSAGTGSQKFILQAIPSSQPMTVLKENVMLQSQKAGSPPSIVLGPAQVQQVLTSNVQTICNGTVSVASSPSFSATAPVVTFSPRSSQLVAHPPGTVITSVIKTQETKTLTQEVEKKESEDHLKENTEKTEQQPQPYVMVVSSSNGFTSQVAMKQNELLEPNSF
Sequence of ELF4 (Q99607 whole entry): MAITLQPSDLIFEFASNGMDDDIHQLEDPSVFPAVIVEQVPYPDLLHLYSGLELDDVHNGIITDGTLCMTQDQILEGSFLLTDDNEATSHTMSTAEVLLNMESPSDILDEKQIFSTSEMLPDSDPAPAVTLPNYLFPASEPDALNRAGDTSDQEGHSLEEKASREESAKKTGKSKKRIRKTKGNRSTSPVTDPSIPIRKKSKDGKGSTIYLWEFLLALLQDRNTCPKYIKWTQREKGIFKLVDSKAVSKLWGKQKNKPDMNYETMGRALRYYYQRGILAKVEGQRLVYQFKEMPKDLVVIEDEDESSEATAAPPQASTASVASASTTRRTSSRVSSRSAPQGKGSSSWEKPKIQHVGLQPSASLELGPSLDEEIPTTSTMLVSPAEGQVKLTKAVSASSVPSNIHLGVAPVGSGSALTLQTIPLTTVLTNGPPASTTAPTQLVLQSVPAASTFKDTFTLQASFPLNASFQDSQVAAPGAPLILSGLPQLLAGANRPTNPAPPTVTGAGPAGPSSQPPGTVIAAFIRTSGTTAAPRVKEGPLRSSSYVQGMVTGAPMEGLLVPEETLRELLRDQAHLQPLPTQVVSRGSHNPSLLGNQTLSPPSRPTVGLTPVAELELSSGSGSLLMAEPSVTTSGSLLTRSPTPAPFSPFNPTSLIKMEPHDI
Sequence of HSF1 (Q00613 whole entry): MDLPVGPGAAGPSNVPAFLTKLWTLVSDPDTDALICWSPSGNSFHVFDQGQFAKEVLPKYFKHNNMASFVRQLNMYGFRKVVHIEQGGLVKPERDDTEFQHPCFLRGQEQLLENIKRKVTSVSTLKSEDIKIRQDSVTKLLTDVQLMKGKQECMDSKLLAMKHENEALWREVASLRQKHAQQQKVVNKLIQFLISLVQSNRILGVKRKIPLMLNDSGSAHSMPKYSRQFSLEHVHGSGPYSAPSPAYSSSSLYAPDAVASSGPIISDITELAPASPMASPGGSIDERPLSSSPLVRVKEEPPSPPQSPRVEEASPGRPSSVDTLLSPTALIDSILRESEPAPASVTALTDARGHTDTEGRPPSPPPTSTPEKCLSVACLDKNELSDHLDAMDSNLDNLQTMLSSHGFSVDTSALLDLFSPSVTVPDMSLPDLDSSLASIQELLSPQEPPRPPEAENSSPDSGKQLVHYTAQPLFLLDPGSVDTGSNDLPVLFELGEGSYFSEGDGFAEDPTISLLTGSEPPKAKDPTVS
Sequence of CRX (O43186 whole entry): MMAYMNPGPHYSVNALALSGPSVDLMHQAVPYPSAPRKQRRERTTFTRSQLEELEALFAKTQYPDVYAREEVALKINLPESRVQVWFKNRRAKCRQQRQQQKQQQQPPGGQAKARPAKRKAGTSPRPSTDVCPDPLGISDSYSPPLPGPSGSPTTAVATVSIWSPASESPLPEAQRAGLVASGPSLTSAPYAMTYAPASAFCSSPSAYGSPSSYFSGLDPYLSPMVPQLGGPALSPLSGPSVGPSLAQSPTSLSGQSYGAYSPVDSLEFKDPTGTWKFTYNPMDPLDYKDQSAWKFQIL

Take TAAACA: the binding signal with FLI1 was 1.19 fold enrichment (6-mer frequency, TF over GST control); with ELK1, 1.2 fold enrichment (6-mer frequency, TF over GST control); in the assay with GABPA it was 1.19 fold enrichment (6-mer frequency, TF over GST control); with ERG, 1.21 fold enrichment (6-mer frequency, TF over GST control); with ELF1, 1.22 fold enrichment (6-mer frequency, TF over GST control); with EHF, 1.2 fold enrichment (6-mer frequency, TF over GST control). Moreover, the binding signal with SPI1 was 1.21 fold enrichment (6-mer frequency, TF over GST control); in the assay with SPIB, 1.16 fold enrichment (6-mer frequency, TF over GST control); with ELK3, 1.23 fold enrichment (6-mer frequency, TF over GST control); with FEV, 1.18 fold enrichment (6-mer frequency, TF over GST control); with ETV5, 1.24 fold enrichment (6-mer frequency, TF over GST control); with HSF1, 1.29 fold enrichment (6-mer frequency, TF over GST control). Besides, the binding signal with SPIC was 1.29 fold enrichment (6-mer frequency, TF over GST control); with ELF4, 1.26 fold enrichment (6-mer frequency, TF over GST control); with ELK4 it was 1.37 fold enrichment (6-mer frequency, TF over GST control); with ETV2, 1.22 fold enrichment (6-mer frequency, TF over GST control); in the assay with ELF3 it was 1.28 fold enrichment (6-mer frequency, TF over GST control); in the assay with CRX, 1.53 fold enrichment (6-mer frequency, TF over GST control). The binding signal with ETV1 is 1.2 fold enrichment (6-mer frequency, TF over GST control).
